This is an account of results in PubChem BioAssay (NCI).

Compounds without any hit were thinned out: in the full panel of roughly 83,000, 20% have a hit.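 Treatment: one concentration, 48 hours, 96-well format. Scoring: percent growth, with anything below 10 considered active.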 Calls of active or inactive are those of the source.

The subject of the test is UACC-62 melanoma. Nature of the test: NCI-60 one-dose screen, 48 h (100 = growth as untreated, 0 = no growth, -100 = all killed). The note with it: 10 µM.
Turning to `CCN1CCN(CCC(=O)Nc2cccc(-n3cc(-c4ccncc4)c(-c4ccc(Cl)c(OC)c4)n3)c2)CC1`, the growth is -17% (active).

With `Nc1ccn(Cc2nnc(CCC(=O)c3nc4ccccc4[nH]3)o2)c(=O)n1`, the growth is 66.2% (inactive).

Turning to `Cc1ccc2nc(Cl)c(-c3nc4ccccc4o3)cc2c1`, the growth was 94.9% (inactive).

For `C/C=C/CSC(C)(C)C(=O)NC`, the growth was 105% (inactive).

For `COc1cc2c(Nc3ccc(S(N)(=O)=O)cc3)ncnc2c(OC)c1OC`, the growth is 97.4% (inactive).

As for `CC(=O)OC1C=CC(OC(C)=O)O1` (configuration not stated), the growth is 84.4% (inactive).

Regarding `CC(=O)C1N=NCC1c1ccccc1` (configuration not stated), the growth was 83.8% (inactive).

`O=C(CN(C1CCCCC1)C1CCCCC1)Nc1ccc(S(=O)(=O)c2ccc(NC(=O)CN(C3CCCCC3)C3CCCCC3)cc2)cc1`: the growth was -20.9% (active).

For `Cc1c[nH]c(=O)n(Cc2nnc(CCC(=O)c3nc4ccccc4[nH]3)o2)c1=O`, the growth was 41% (inactive).

On to `O=C(CCn1cnc2c(cc(-c3ccccc3)n2-c2ccccc2)c1=O)Nc1ccc(F)cc1`, for which the growth was 63.2% (inactive).

For `CN(C)CCOc1cccc(NC2=C(Cl)C(=O)C(Nc3cccc(OCCN(C)C)c3)=C(Cl)C2=O)c1`, the growth is -82.2% (active).

With `CN1CCN(CCC(=O)Nc2cccc(-n3cc(-c4ccncc4)c(-c4ccc(Cl)c(O)c4)n3)c2)CC1`, the growth is 46.9% (inactive).

Take `CC(=O)Nc1ccc(CC[C@H]2CCC/C=C/[C@@H]3C[C@H](O)C[C@H]3[C@H](O)/C=C/C(=O)O2)cc1`: the growth is 18.7% (inactive).

As for `CN(C)CCN(Cc1ccccc1)c1ccc2ccccc2n1`, the growth was 92.9% (inactive).

In the case of `C/C(=N\O)c1ccc(NC(=O)CSc2nnc(-c3ccccc3)n2-c2ccccc2)cc1`, the growth is 81.9% (inactive).

As for `CCC(CC)n1c(C)cc(=O)n1C(CC)CC`, the growth is 101% (inactive).

For `CC[C@@H](C(=O)[C@H](C)[C@H](O)[C@@H](C)[C@H]1O[C@H]([C@@H](CC)C(=O)O)CC[C@H]1C)C1O[C@]2(C=C[C@@H](O)[C@]3(CC[C@@](C)([C@H]4CC[C@](O)(CC)[C@H](C)O4)O3)O2)[C@H](C)C[C@@H]1C` (some centres not stated), the growth is -92.2% (active).

On to `O=C(O)c1cc([N+](=O)[O-])ccc1Oc1ccccc1`, for which the growth was 103% (inactive).

As to `O=[N+]([O-])c1cccc(/C=N/NC(=S)NC23CC4CC(CC(C4)C2)C3)c1`, the growth was 84.3% (inactive).

Turning to `COc1cc(C(=O)n2nc(-c3cc(OC)c(OC)c(OC)c3)nc2N)cc(OC)c1OC`, the growth was 102% (inactive).

On to `COc1ccc(-c2n[nH]nc2-c2cc(OC)c(OC)c(OC)c2)cc1`, for which the growth is 38.4% (inactive).

`C=CCN(CC=C)C(=O)[C@H](CC)[C@@H]1CC[C@@H](C)[C@@H]([C@H](C)[C@@H](O)[C@@H](C)C(=O)[C@H](CC)C2O[C@]3(C=C[C@@H](O)[C@]4(CC[C@@](C)([C@H]5CC[C@](O)(CC)[C@H](C)O5)O4)O3)[C@H](C)C[C@@H]2C)O1` (some centres not stated): the growth was 14.3% (inactive).

Turning to `O=C(Nc1cccc2c1CCCC2)c1cc2ccccc2cc1O`, the growth was 23% (inactive).

With `O=C1/C=C/[C@@H](O)[C@@H]2C[C@@H](O)C[C@H]2/C=C/CCC[C@H](CCc2ccc(NC(=S)Nc3ccc4c(c3)C(=O)OC43c4ccc(O)cc4Oc4cc(O)ccc43)cc2)O1`, the growth was 16.3% (inactive).

Take `COc1cc(/C=C/c2cc(/C=C/c3ccc(O)c(OC)c3)nc(N)n2)ccc1O`: the growth is -57.7% (active).

Take `CC(=O)Oc1cc(OC(C)=O)c2ccccc2c1OC(C)=O`: the growth was 89.9% (inactive).

Regarding `CCOc1ccccc1/C=N\N=C\c1ccccc1O`, the growth was 93% (inactive).
